Drawing on the supplement of paper PMC6555819, this text covers PBM binding z-score for 22 sequences.

This experiment concerns VDR:RXRa (NR concentration 270 nM, RXRa partner concentration 90 nM). The experiment in a line: PBM binding z-score (relative to random genomic background probes); higher = stronger binding; sequences stand for … in GC…GCGATTGACAGCGTAGAATGAAGG
The procedure, abridged: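 Random background probes are the reference for binding z-scores. These scores derive from regression-normalized fluorescence on custom Agilent 4×180K protein-binding microarrays incubated 1 h with ligand-free nuclear receptor dimers. Binding was detected with antibodies against each partner (one per run).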
Sequence GATACAGGGTCAGGTAGAGGCCAGAGTATGGAAA came in with a PBM binding z-score of 3.35.

Turning to TTACCAAGGTGAGCTGAGGTCCTTGATCCAACTC, the PBM binding z-score worked out at 0.464.

The sequence AGAACGAGGGCAATGAGTTGAGAGCACGGGTGGC gave a PBM binding z-score of 4.33.

The sequence ATCGATAGGTCGTGAGGTGAGTATACAGAAAGGC had a PBM binding z-score of 1.08.

Regarding GATACAGGGTCAAGGCAAGAGTACGCGTATTGAT, the PBM binding z-score was found to be 4.62.

Sequence TCTAGTTGGTCACGCAGGTCACACACGACGGGTA registered a PBM binding z-score of 4.01.

On to CTCGAAAGGTCGTGCTCAGGTGACTATACCAAAC, for which the PBM binding z-score came out at 3.53.

As to CATACTGGGCCAAAGGTCATTGATTCCAATGCTC, the PBM binding z-score was 5.1.

In turn, TCGAGTAGGTTACCAATAGGGCATTCAGCTTTCT registered a PBM binding z-score of 0.152.

In turn, CGTCCAAGGTCAAGGTCAGTGATAGAGACTCGAA yielded a PBM binding z-score of 4.95.

TCTAGTTGGTCAAGGAGGTCACACACGACGGGTA returned a PBM binding z-score of 5.23.

The sequence GCATATACGTAATACAAGGTGAAAGTCCGATTGT yielded a PBM binding z-score of 0.232.

With ACTAGTTGGACAGCTGAGGTCACACACAATTCGG, the PBM binding z-score is 3.85.

In the case of CCTAGTTGGTCAAGGTCACACGCGCTATAGGTAC, the PBM binding z-score amounted to 4.29.

In the case of ATATGTAGGTTACGGGTCATTCAGGTTGGTTCGC, the PBM binding z-score was 4.76.

Take ATCGAAAGCTCGTGAGGTGAGTATACAGAAAGGC: the PBM binding z-score was -0.256.

As to CCTATTAGTTGACCATCAGGGCAACCGAAGCTCG, the PBM binding z-score was found to be 0.508.

Consider TCGAGTAGGTGAGTCGGGGCATTCAGCCAACATA, for which the PBM binding z-score worked out at 1.68.

With ACTAGTTGGTCAGCTGAGCTCACACACAATTCGG, the PBM binding z-score is -0.299.

TATACAGGGTCAAAGGCCAGAATACGAATGTCGA: the PBM binding z-score turned out to be 4.62.

The sequence TTACCAAGGTGAAGGTCGTTGAGCCCTCTGTAGA showed a PBM binding z-score of 1.

Regarding TCTGCTAGGTCAGTTGGTCAGCTATCGAGCTGCC, the PBM binding z-score turned out to be 0.206.
